# Measurements reported in ChEMBL document CHEMBL3988442, “University of Dundee, Small-Polar-MMV Screening Library” (2021).
# Out of some 66,000 compounds screened, about 960 (1.5%) showed an effect of 50% or more. Shown is part of a subset that was picked to be rich in strong results.
# System: Trypanosoma brucei
# Assay: Trypanosoma brucei 72 hour study
# Format: functional, organism-based
# Parameters: scale not given: in the data most compounds retested in dose-response had high values
compound,measurement,setting,value
O=C(NC[C@]12COC[C@H]1CN(Cc1nccs1)C2)c1ccsc1.O=C(O)C(F)(F)F,Percent Effect,"30 µM, 30.03 µM",-41.51%
CN(C)CCN1CCN(Cc2cccc(C#N)c2)Cc2cccnc21.O=C(O)C(F)(F)F.O=C(O)C(F)(F)F.O=C(O)C(F)(F)F,Percent Effect,"30.3 µM, […]",-65.33%
CN1C(=O)[C@H]2CC[C@@H]1CN(S(=O)(=O)c1ccc(Cl)cc1Cl)C2,Percent Effect,"30 µM, 30.03 µM",13.71%
Cn1cc(C2CCCN2Cc2csc(C(C)(C)C)n2)cn1 (stereo not drawn),Percent Effect,"30 µM, 30.03 µM",87.76%
Cn1cc(C2CCCN2Cc2csc(-c3ccccc3)n2)cn1 (stereo not drawn),Percent Effect,10 µM,-15.89%
CC(C)c1nc(CN2CCCC2c2cnn(C)c2)cs1 (stereo not drawn),Percent Effect,10 µM,-7.544%
COCCn1c(=O)n(C)c(=O)c2ccc(C3CCN(C(C)=O)CC3)nc21,Percent Effect,"30.3 µM, […]",24.28%
Cl.OC[C@H]1CC[C@]2(CC1)CN(Cc1ccsc1)Cc1ccccc1O2,Percent Effect,"30.3 µM, […]",39.16%
CC(C)c1nccc(CN2CCCC(O)(CN(C)C)C2)n1 (stereo not drawn),Percent Effect,"30 µM, 30.03 µM",-2.317%
CC(C)c1nccc(CN2CCCC(O)(CN3CCCC3)C2)n1 (stereo not drawn),Percent Effect,"30 µM, 30.03 µM",17.13%
CC(C)c1nccc(CN2CCC(O)(CN3CCCCC3)C2)n1 (stereo not drawn),Percent Effect,"30 µM, 30.03 µM",67.93%
CCCSc1ncc(CN(C)CCN2CCCCC2)cn1.O=C(O)CC(O)(CC(=O)O)C(=O)O,Percent Effect,"30.3 µM, […]",2.471%
Cc1cccc(Nc2cc(C3CCCN(CC(N)=O)C3)ccn2)n1.O=CO.O=CO (stereo not drawn),Percent Effect,"30.3 µM, […]",-0.9423%
Cc1ccccc1N1CCCN(CC2(O)CCCNC2)CC1 (stereo not drawn),Percent Effect,"30 µM, 30.03 µM",24.63%
CCOc1ccccc1N1CCN(CC2(O)CCCNC2)CC1 (stereo not drawn),Percent Effect,"30 µM, 30.03 µM",-24.1%
Cc1ccc(C)c(N2CCN(CC3(O)CCNC3)CC2)c1 (stereo not drawn),Percent Effect,"30 µM, 30.03 µM",106.8%
Cn1cccc1C(=O)N1CCC2(CC1)CN(c1ccsc1)C(=O)CO2,Percent Effect,"30.3 µM, […]",-133.6%
COc1ccc(CN2CCO[C@H]3[C@H](OCCN4CCCC4)CC[C@@H]32)cc1.O=C(O)C(F)(F)F.O=C(O)C(F)(F)F,Percent Effect,"30.3 µM, […]",-2.76%
O=c1[nH]c(-c2ccccn2)nc2c1CCN(Cc1cccc(O)c1)C2,Percent Effect,"30.3 µM, […]",-1.061%
O=c1[nH]c(-c2ccccn2)nc2c1CCN(S(=O)(=O)N1CCCC1)C2,Percent Effect,"30.3 µM, […]",16.13%
COc1ccc(CN2CCc3c(nc(-c4ccccn4)[nH]c3=O)C2)cc1,Percent Effect,"30.3 µM, […]",100.8%
Cn1cccc1CN1CCc2c(nc(-c3ccccn3)[nH]c2=O)C1,Percent Effect,"30.3 µM, […]",100.6%
Cc1nn(C)cc1CN1CCc2c(nc(-c3ccccn3)[nH]c2=O)C1,Percent Effect,"30.3 µM, […]",3.808%
Cn1cc(CN2CCc3c(nc(-c4ccccn4)[nH]c3=O)C2)cn1,Percent Effect,"30 µM, 30.03 µM",19.69%
Cc1ncc(CN2CCc3c(nc(-c4ccccn4)[nH]c3=O)C2)n1C,Percent Effect,"30.3 µM, […]",9.769%
COc1ccccc1CN1CCc2c(nc(-c3ccccn3)[nH]c2=O)C1,Percent Effect,"30.3 µM, […]",100.6%
CCn1ncc(CN2CCc3c(nc(-c4cccnc4)[nH]c3=O)C2)c1C,Percent Effect,"30 µM, 30.03 µM",24.52%
CCN(CC)CC1CN(CCc2ccccc2)Cc2nccn2C1.O=C(O)C(F)(F)F.O=C(O)C(F)(F)F (stereo not drawn),Percent Effect,"30 µM, 30.03 µM",-28.98%
CC(C)c1nn(C)c(N(C)C)c1CNCCC(=O)NC1CCCCC1,Percent Effect,"30.3 µM, […]",-9.322%
Cc1cccc(CN2C(=O)CCC23CCN(Cc2cccn2C)CC3)n1.O=C(O)C(F)(F)F.O=C(O)C(F)(F)F,Percent Effect,"30.3 µM, […]",-13.68%
Cl.O=C(CCC1CCCC1)NCCn1nc(C2CCNC2)c2cccnc21 (stereo not drawn),Percent Effect,"30 µM, 30.03 µM",11.21%
CN(C)c1ncc(-c2ccc(C(N)=O)cc2)c(C2CCNC2)n1.Cl (stereo not drawn),Percent Effect,"30.3 µM, […]",3.717%
C[C@@H]1CN(C2CCCCC2)CC[C@@]1(O)C1CCOCC1,Percent Effect,"30 µM, 30.03 µM",-20.03%
c1cc(-c2nc3c(c(NCCn4ccnn4)n2)CCNCC3)ccn1,Percent Effect,"30 µM, 30.03 µM",-15.86%
CCOCCNc1nc(-c2ccncc2)nc2c1CCNCC2,Percent Effect,"30.3 µM, […]",-307.1%
Cl.NC1CCc2nc(-c3ccncc3)nc(Nc3cccc(F)c3)c2C1 (stereo not drawn),Percent Effect,"30.3 µM, […]",99.62%
O=C(Nc1cccc(F)c1)NC1CCN(Cc2ccncc2)CC1,Percent Effect,"30.3 µM, […]",-25.17%
CC(Nc1nc(-c2ccncc2)nc2c1CCNC2)c1ccccc1 (stereo not drawn),Percent Effect,"30 µM, 30.03 µM",-57.19%
CS(=O)(=O)NCc1ncn2c1CN(Cc1cccs1)CCC2.O=C(O)C(F)(F)F.O=C(O)C(F)(F)F,Percent Effect,"30 µM, 30.03 µM",32.32%
Cc1c(C(=O)NCCC(=O)N2CCOCC2)sc2ccc(F)cc12,Percent Effect,"30 µM, 30.03 µM",-29.66%
CN1C[C@]2(CC[C@@H](C(=O)O)CC2)Oc2ccccc2C1=O,Percent Effect,"30.3 µM, […]",-13.61%
C[C@@H]1CN(C(=O)c2cccs2)C[C@]12CCN(CCN(C)C)C2=O.O=C(O)C(F)(F)F,Percent Effect,"30.3 µM, […]",-25.2%
c1nc2n(c1CN1CCCC1)CCN(C1CCOCC1)CC2,Percent Effect,"30 µM, 30.03 µM",51.58%
O=C(O)C(F)(F)F.O=C(O)C(F)(F)F.c1nc2n(c1CN1CCCCC1)CCN(C1CCOC1)CC2 (stereo not drawn),Percent Effect,"30 µM, 30.03 µM",-102.4%
c1nc2n(c1CN1CCOCC1)CCN(C1CCOC1)CC2 (stereo not drawn),Percent Effect,"30 µM, 30.03 µM",-183.8%
Cl.O=C(NCCO)C1(Cc2ccccc2-c2cccnc2)CCOCC1,Percent Effect,"30.3 µM, […]",-4.855%
COC1COC2(CCN(Cc3ccc4c(c3)OCO4)CC2)C1.O=C(O)C(F)(F)F (stereo not drawn),Percent Effect,"30.3 µM, […]",-15.29%
Br.Cc1ncc(C(=O)N2CCOC(C(=O)N3CCCCCC3)C2)c(C)n1 (stereo not drawn),Percent Effect,"30.3 µM, […]",-22.96%
